# Compound activity from PubChem BioAssay.
# Most compounds without a hit are left out; they make up all but 20% or so of the library.
# Pf growth 48h: P. falciparum growth inhibition at 48 hours (one generation) | 310,000 tested, 5.9% active | Potency, µM (titrated, usually from 28.7 µM), actives largely listed as inhibitors | P. falciparum luciferase growth in erythrocytes, 48 h
#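 Compounds are pin-transferred into medium, infected erythrocytes (2% hematocrit, 0.1% parasitemia final) are added, and plates sit one parasite generation at 37 C in 5% CO2. Detection reagent is then added and luminescence measured.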
# Shiga toxin inh: blocks Shiga toxin action in Vero cells; AID 2315; inhibition, % at 38.7 µM; 290,000 tested, 9.2% active; Vero cells, Shiga toxin protein synthesis inhibition reporter; in the data active means inhibition mostly above about 28%, no sharp cut-off; inactive means mostly below about 43%
# Cycloheximide cs: counter-screen for Shiga toxin inhibitors: cycloheximide protein synthesis inhibition | cell reporter, cycloheximide protein synthesis inhibition counterscreen | max response, % | 300,000 tested, 12% active; in the data active means max response mostly above about 13%, no sharp cut-off; inactive means mostly below about 14%; further: read at 38.3 µM for the half of the compounds with a filed dose
# Pf growth 96h: P. falciparum growth inhibition at 96 hours; Potency, µM (doses to about 28.7 µM), hits mostly inhibitors; AID 504834; P. falciparum luciferase reporter growth, 96 h; 320,000 tested, 6.9% active
#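 96 h incubation, 37 C, 5% CO2, of luciferase-reporter P. falciparum-infected RBCs (2% hematocrit, 0.05% parasitemia final) with test compounds; endpoint luminescence.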
# HCMV inh: human cytomegalovirus inhibition. HFF cells, HCMV-luciferase reporter, 72 h; hits give low values. activity change, negative = inhibition, % at 57.5 µM. 410,000 tested, 4.5% active. AID 1259415; in the data active means activity change below about -60%; inconclusive means no clear call, values can overlap the other calls; inactive means above about -39%
#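 Luciferase read-out from HCMV-luciferase-infected HFFs (MOI 1 PFU/cell) 72 h post infection at 37C; compounds added after 16 h cell attachment; activity normalized between buffer-only basal and Salinomycin (10uM) inhibitor controls.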
# A number is an active result; 0 = inactive; ? = inconclusive; - = not tested or not shown; + = active, no number; [ ] = dose if it differs, or a comment. Unless noted, the call rests on the fitted dose curve; in most records, active means well fitted inhibition curve with a large enough effect; inconclusive means small, poorly fitted or top-dose-only effect, or another doubt; inactive means no such curve, though single readings can be large or run the other way.
SMILES,Pf growth 48h,Shiga toxin inh,Cycloheximide cs,Pf growth 96h,HCMV inh
COc1ccc(CN2CCC(C(=O)Nc3ccc(Oc4cccnc4)cc3)CC2)cc1,12µM,0,0,0,-75
CCCCSC1=NN1c1nc(N)nc(C)c1CC,-,0,0,8.3µM,0
O=C(CCC(=O)N/N=C/c1ccccc1O)NCc1ccccc1,0,0,0,0,0
CCNC(=O)CC1C(=O)N(c2ccccc2)C(=O)N1Cc1ccc(OC)cc1 (stereo not given),0,0,13,?,0
Cc1ccc2nc(/C(C#N)=C\c3ccc(N4CCOCC4)o3)[nH]c2c1,0,47,46,?,0
Cc1nn(-c2ccc(N3CCOCC3)nn2)c(C)c1CCC(=O)NCc1ccc(Cl)cc1,-,-,-,-,0
CCCC(=O)Nc1c(-c2cccc(OC)c2)c(=O)c2ccccc2n1C,0,0,0,0,0
O=C(c1ccco1)c1cn(Cc2ccccc2Cl)c2ccccc12,?,0,41.5,-,0
COc1ccc(CCN2C(=O)c3[nH]nc(-c4ccccc4O)c3C2c2ccccc2)cc1 (stereo not given),-,-,-,-,0
COc1cc(NC(=O)c2ccc(C)cc2)c(OC)cc1NC(=O)CN1CCCCC1,?,0,0,?,0
CC(=O)c1ccc(NC(=S)NCCc2ccccn2)cc1,0,21,43,0,0
COC(=O)[C@H](NC(=O)c1cc([C@@H](NC(=O)OC(C)(C)C)C(C)C)sc1N)C(C)C,-,-,-,-,0
N#CCC(=O)N/N=C\c1cc(Br)ccc1OC/C=C/c1ccccc1,0,97.7,25.6,2.94µM,0
CCc1cccc(CC)c1-n1c(SCc2cc(=O)n3ccsc3n2)nnc1-c1cccnc1,15µM,0,0,10µM,0
CSc1ccccc1NC(=O)COC(=O)c1ccccc1Cc1ccccc1,?,0,0,?,0
NS(=O)(=O)c1ccc(NC(=O)/C=C/c2cn(-c3ccccc3)nc2-c2cccc(Cl)c2)cc1,10µM,0,0,0,?
COc1ccc(C(=O)/C=C(\N)C(F)(F)F)c(O)c1,0,0,0,0,0
CC(C)(C)c1cc(C(=O)N/N=C/c2ccccc2O)n(-c2ccccc2)n1,?,0,0,?,-97.4
CC(C)N(C(=O)CSc1nc2ccccc2n1Cc1ccccc1)C(C)C,?,0,0,0,?
Nc1nonc1-n1nnc(C(=O)N/N=C/c2ccc(O)cc2)c1CN1CCCCCC1,-,-,-,-,-61
COC(=O)C1=C(c2ccc(-c3ccccc3)c(F)c2)C[C@@H]2CC[C@H]1N2C(=O)NCc1cc(C)oc1C(F)(F)F,2.3µM,-,-,?,0
COc1ccc(CNC(=O)CCS(=O)(=O)c2ccc3c(c2)NC(=O)CS3)cc1,0,0,0,15µM,0
CCOC(=O)c1c(S(=O)(=O)N2CCCC(C(=O)N(C)Cc3ccccc3)C2)c(C)n(C)c1C (stereo not given),-,-,-,-,0
N#Cc1c(-c2ccccc2)ccnc1Oc1ccccc1,0,59,24,0,0
O=C(Cn1nc(Cl)nc1Cl)c1cc2ccccc2oc1=O,0,0,0,?,0
SMILES,Pf growth 48h,Shiga toxin inh,Cycloheximide cs,Pf growth 96h,HCMV inh
CCOC(=O)C(=NCC1CCCO1)NNc1cc(Cl)ccc1Cl (stereo not given),?,0,0,10µM,0
Cc1nc2sc(C(=O)Nc3ccccc3)c(N)c2c(C)c1[N+](=O)[O-],0,90.9,49.7,?,0
CC(=O)Nc1cccc(NC(=O)c2cc(-c3cccnc3)nc3ccc(Br)cc23)c1,5.2µM,0,0,?,0
N#Cc1ccc(N2Cc3ccccc3C2=NC(=O)c2cccnc2Cl)cc1,0,+,25,0,0
CC1CCC(C(C)C)C(OC(=O)Cn2c(-c3ccc(Cl)cc3)[n+](C)c3ccccc32)C1 (stereo not given),?,0,0,?,-100
Cc1ccc(N2CCN(C(=O)C(=O)c3cccc([N+](=O)[O-])c3)CC2)cc1,-,-,-,-,0
c1cc(CNCCc2ccc3c(c2)OCO3)ccn1,0,-,0,12µM,0
COc1cccc(-c2ccc3c(N)c(C(=O)c4ccc(Cl)cc4)sc3n2)c1,-,-,-,-,0
CCCCn1c(=O)c(C(=O)Nc2ccccn2)c(O)c2ccccc21,0,0,0,?,-78
CC1(C)CC(=O)c2cc(NC(=O)c3ccc(F)cc3)c(=O)oc2C1,0,0,0,0,0
O=C(c1ccc(Cl)cc1)N1CCCCC1CCN1CCOCC1 (stereo not given),-,-,-,-,0
CC(C)(C)OC(=O)[C@H](Cc1ccccc1)NC(=O)c1nc[nH]c1C(=O)N[C@@H](CCCCN)C(=O)OC(C)(C)C,-,-,-,-,-68
O=C(COc1ccccc1)Nc1ccc(OCc2cc(=O)n3ccsc3n2)cc1,-,-,-,-,0
COc1ccc(C(=O)C2CCCN(Cc3cccn3-c3ccccn3)C2)c(OC)c1 (stereo not given),?,0,0,?,-66.7
CCCCN(Cc1cccs1)S(=O)(=O)c1ccc(-c2ccc(=O)[nH]n2)s1,?,0,0,0,-68
NC(=O)c1cc(N)ccc1N1CCCCC1,0,0,0,0,-61
COc1ccccc1Nc1nc(-c2sc(NC(=O)c3ccccc3)nc2C)cs1,?,0,0,?,0
O=C(Nc1ccc(O)cc1)c1ccccc1OCc1ccccc1,?,0,0,?,-77
COc1ccc(Cl)cc1NC(=O)C/C(C)=N/NC(=O)Cc1ccccc1,0,44,0,0,0
Cc1cccc(N2CCC(N3CCN(C4CCCCC4)C(CCO)C3)CC2)c1C (stereo not given),0,0,0,0,-75.3
CC1SCC(=O)N(CC(=O)Nc2ccc3c(c2)OCCO3)C1=O (stereo not given),0[5.75 µM],0,33,0,0
Cc1cc(N)ccc1N1CCCC1,0.47µM,0,0,0.41µM,-
Cn1ccc(C(=O)Nc2sc3c(c2C#N)CCC3)n1,0,0,16,0,0
O=c1[nH]c2ccccc2n1C1CCN(C(c2ccccc2OC(F)(F)F)c2nnnn2-c2ccc3c(c2)OCCO3)CC1 (stereo not given),-,-,-,-,-106
O=C(c1ccc2c(c1)CCN2S(=O)(=O)c1ccc(Cl)cc1)N1CCN(c2ccccc2)CC1,-,-,-,-,0
SMILES,Pf growth 48h,Shiga toxin inh,Cycloheximide cs,Pf growth 96h,HCMV inh
CCc1cc2c3c(c1)C1(C(=O)N3C(C)(C)C=C2C)C(C#N)=C(N)Oc2[nH]c(=O)[nH]c(=O)c21 (stereo not given),?,0,0,0,-75
Clc1ccc(-c2noc(CSc3nnc(-c4ccncc4)n3-c3ccccc3)n2)cc1,0,0,0,-,-101
CCOc1ccc(NC(=O)CSc2ncc3c(n2)-c2ccc(Cl)cc2N(Cc2ccccc2)S3(=O)=O)cc1,-,-,-,-,0
COC(=O)C1=C(c2cccc(C#N)c2)C[C@@H]2CC[C@H]1N2C(=O)NCc1cccc2ccccc12,8.3µM,-,-,?,0
C=CCOc1c(CNc2cccc(C(=O)O)c2)cccc1OC,-,71.1,37.2,0,0
COc1ccc(Nc2nc(Cl)nc(NCCO)n2)cc1,0,0,0,0,0
O=C(NCCc1ccccn1)c1n[nH]c(=O)c2ccccc12,0,0,0,13µM,0
CCC(=O)N/C(=N/c1nc(C)cc(C)n1)Nc1ccccc1,0,0,0,0,?
